# Source: the supplement of paper PMC8728848
# The sample as a whole holds a higher share of the strongest signals than the screen did.
# B1: MFG-E8 (Homo sapiens), Q08431 (protein)
# chain: MPRPRLLAALCGALLCAPSLLVALDICSKNPCHNGGLCEEISQEVRGDVFPSYTCTCLKGYAGNHCETKCVEPLGLENGNIANSQIAASSVRVTFLGLQHWVPELARLNRAGMVNAWTPSSNDDNPWIQVNLLRRMWVTGVVTQGASRLASHEYLKAFKVAYSLNGHEFDFIHDVNKKHKEFVGNWNKNAVHVNLFETPVEAQYVRLYPTSCHTACTLRFELLGCELNGCANPLGLKNNSIPDKQITASSSYKTWGLHLFSWNPSYARLDKQGNFNAWVAGSYGNDQWLQVDLGSSKEVTGIITQGARNFGSVQFVASYKVAYSNDSANWTEYQDPRTGSSKIFPGNWDNHSHKKNLFETPILARYVRILPVAWHNRIALRLELLGC
# Key:
# Assay in all cases: glycan array binding signal (z-score within array); higher = stronger binding
# Conditions in all cases: glycan notation: IUPAC condensed, linker removed
# [1] = target: Fuc(a1-2)Gal(b1-3)GlcNAc(b1-3)Gal(b1-4)Glc
# Procedure, shortened: (§1)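 Negative Z-scores can be read as non-binding. The Z-score is calculated within each array and then averaged across arrays of one protein sequence at different concentrations or buffers and across linkers. Arrays, 3228 in all, were curated from the Consortium for Functional Glycomics database and kept only where the protein sequence was available.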
# [2] = target: Fuc(a1-2)Gal(b1-3)GlcNAc(b1-3)[Gal(b1-4)GlcNAc(b1-6)]Gal(b1-4)Glc
# Procedure, shortened: as §1
# [3] = target: Fuc(a1-2)Gal(b1-3)[Fuc(a1-4)]GlcNAc(b1-2)Man(a1-3)[Fuc(a1-2)Gal(b1-3)[Fuc(a1-4)]GlcNAc(b1-2)Man(a1-6)]Man(b1-4)GlcNAc(b1-4)GlcNAc
# Procedure, shortened: as §1
# Fuc(a1-2)Gal(b1-4)Glc6S = target: Fuc(a1-2)Gal(b1-4)Glc6S
# Procedure, shortened: as §1
# [4] = target: Fuc(a1-2)Gal(b1-4)[Fuc(a1-3)]GlcNAc(b1-2)Man(a1-3)[Fuc(a1-2)Gal(b1-4)[Fuc(a1-3)]GlcNAc(b1-2)Man(a1-6)]Man(b1-4)GlcNAc(b1-4)GlcNAc
# Procedure, shortened: as §1
# [5] = target: Fuc(a1-2)Gal(b1-4)[Fuc(a1-3)]GlcNAc(b1-2)[Fuc(a1-2)Gal(b1-4)[Fuc(a1-3)]GlcNAc(b1-4)]Man(a1-3)[Fuc(a1-2)Gal(b1-4)[Fuc(a1-3)]GlcNAc(b1-2)Man(a1-6)]Man(b1-4)GlcNAc(b1-4)GlcNAc
# Procedure, shortened: as §1
# [6] = target: Fuc(a1-2)[Gal(a1-3)]Gal(b1-3)GlcNAc(b1-2)Man(a1-3)[Fuc(a1-2)[Gal(a1-3)]Gal(b1-3)GlcNAc(b1-2)Man(a1-6)]Man(b1-4)GlcNAc(b1-4)[Fuc(a1-6)]GlcNAc
# Procedure, shortened: as §1
# [7] = target: Fuc(a1-2)[GalNAc(a1-3)]Gal
# Procedure, shortened: as §1
# [8] = target: Gal(a1-3)Gal(b1-4)GlcNAc(b1-3)GalNAc
# Procedure, shortened: as §1
# [9] = target: Gal(b1-3)GalNAc(b1-3)Gal(a1-4)Gal(b1-4)Glc
# Procedure, shortened: as §1
# [10] = target: Gal(b1-3)GalNAc(b1-4)[Neu5Ac(a2-3)]Gal(b1-4)Glc
# Procedure, shortened: as §1
# [11] = target: Gal(b1-3)GlcNAc(b1-3)Gal(b1-4)GlcNAc(b1-6)[Gal(b1-3)GlcNAc(b1-3)]Gal(b1-4)Glc
# Procedure, shortened: as §1
# [12] = target: Gal(b1-3)GlcNAc(b1-6)Gal(b1-4)GlcNAc
# Procedure, shortened: as §1
# [13] = target: Gal(b1-3)[Neu5Ac(b2-6)]GalNAc
# Procedure, shortened: as §1
# Gal(b1-4)GlcNAc = target: Gal(b1-4)GlcNAc
# Procedure, shortened: as §1
# Gal3S(b1-4)Glc6S = target: Gal3S(b1-4)Glc6S
# Procedure, shortened: as §1
# Gal6S(b1-3)GlcNAc6S = target: Gal6S(b1-3)GlcNAc6S
# Procedure, shortened: as §1
# GlcA(b1-3)GlcNAc = target: GlcA(b1-3)GlcNAc
# Procedure, shortened: as §1
# [14] = target: GlcNAc(a1-4)Gal(b1-4)GlcNAc(b1-3)Gal(b1-4)GlcNAc
# Procedure, shortened: as §1
# [15] = target: GlcNAc(b1-2)Gal(b1-3)GalNAc
# Procedure, shortened: as §1
# [16] = target: GlcNAc(b1-3)Gal(b1-3)GalNAc
# Procedure, shortened: as §1
# [17] = target: GlcNAc(b1-3)Gal(b1-4)GlcNAc
# Procedure, shortened: as §1
# [18] = target: Man(a1-2)Man(a1-6)[Man(a1-3)]Man(a1-6)[Man(a1-2)Man(a1-2)Man(a1-3)]Man(b1-4)GlcNAc(b1-4)GlcNAc
# Procedure, shortened: as §1
# Neu5Ac(a2-3)Gal = target: Neu5Ac(a2-3)Gal
# Procedure, shortened: as §1
# [19] = target: Neu5Ac(a2-3)Gal(b1-3)GalNAc(b1-4)[Neu5Ac(a2-3)]Gal(b1-4)Glc
# Procedure, shortened: as §1
# [20] = target: Neu5Ac(a2-3)Gal(b1-3)[Fuc(a1-4)]GlcNAc(b1-3)Gal(b1-3)[Fuc(a1-4)]GlcNAc
# Procedure, shortened: as §1
# [21] = target: Neu5Ac(a2-3)Gal(b1-4)GlcNAc(b1-3)Gal
# Procedure, shortened: as §1
# [22] = target: Neu5Ac(a2-3)Gal(b1-4)GlcNAc(b1-6)[Gal(b1-3)]GalNAc
# Procedure, shortened: as §1
# [23] = target: Neu5Ac(a2-3)Gal(b1-4)[Fuc(a1-3)]GlcNAc(b1-3)Gal(b1-4)GlcNAc
# Procedure, shortened: as §1
# [24] = target: Neu5Ac(a2-6)Gal(b1-4)GlcNAc(b1-2)Man(a1-3)[Neu5Ac(a2-6)Gal(b1-4)GlcNAc(b1-2)Man(a1-6)]Man(b1-4)GlcNAc(b1-4)GlcNAc
# Procedure, shortened: as §1
# [25] = target: Neu5Ac(a2-8)Neu5Ac(a2-3)Gal(b1-3)GalNAc(b1-4)[Neu5Ac(a2-8)Neu5Ac(a2-3)]Gal(b1-4)Glc
# Procedure, shortened: as §1
# Neu5Ac(b2-6)GalNAc = target: Neu5Ac(b2-6)GalNAc
# Procedure, shortened: as §1
# [26] = target: Neu5Gc(a2-3)Gal(b1-3)GlcNAc
# Procedure, shortened: as §1
# [27] = target: Neu5Gc(a2-3)Gal(b1-4)GlcNAc
# Procedure, shortened: as §1
# [28] = target: Neu5Gc(b2-6)Gal(b1-4)GlcNAc
# Procedure, shortened: as §1
binder,measurement,setting,value
B1,glycan array binding signal (z-score),[1],-0.126
same,glycan array binding signal (z-score),[2],-0.539
same,glycan array binding signal (z-score),[3],2.2
same,glycan array binding signal (z-score),Fuc(a1-2)Gal(b1-4)Glc6S,-0.507
same,glycan array binding signal (z-score),[4],2.88
same,glycan array binding signal (z-score),[5],2.94
same,glycan array binding signal (z-score),[6],-0.115
same,glycan array binding signal (z-score),[7],-0.746
same,glycan array binding signal (z-score),[8],-0.233
same,glycan array binding signal (z-score),[9],-0.572
same,glycan array binding signal (z-score),[10],-0.7
same,glycan array binding signal (z-score),[11],2.38
same,glycan array binding signal (z-score),[12],-0.672
same,glycan array binding signal (z-score),[13],0.07
same,glycan array binding signal (z-score),Gal(b1-4)GlcNAc,-0.753
same,glycan array binding signal (z-score),Gal3S(b1-4)Glc6S,6.38
same,glycan array binding signal (z-score),Gal6S(b1-3)GlcNAc6S,3.63
same,glycan array binding signal (z-score),GlcA(b1-3)GlcNAc,0.43
same,glycan array binding signal (z-score),[14],3.21
same,glycan array binding signal (z-score),[15],-0.68
same,glycan array binding signal (z-score),[16],0.268
same,glycan array binding signal (z-score),[17],-0.62
same,glycan array binding signal (z-score),[18],2.16
same,glycan array binding signal (z-score),Neu5Ac(a2-3)Gal,-0.156
same,glycan array binding signal (z-score),[19],1.61
same,glycan array binding signal (z-score),[20],1.24
same,glycan array binding signal (z-score),[21],0.052
same,glycan array binding signal (z-score),[22],-0.167
same,glycan array binding signal (z-score),[23],-0.126
same,glycan array binding signal (z-score),[24],1.09
same,glycan array binding signal (z-score),[25],-0.776
same,glycan array binding signal (z-score),Neu5Ac(b2-6)GalNAc,1.84
same,glycan array binding signal (z-score),[26],-0.636
same,glycan array binding signal (z-score),[27],1
same,glycan array binding signal (z-score),[28],-0.408
